# From ChEMBL document CHEMBL4513216, “Probing the Open Global Health Chemical Diversity Library for Multistage-Active Starting Points for Next-Generation Antimalarials” (ACS Infect Dis, 2020)
# Hit rate of the full screen: of about 69,000 compounds, about 8,600 (12%) showed an effect of 50% or more. Shown is part of a subset that was picked to be rich in strong results.
# Test system: Plasmodium berghei
# Assay: Screen against P. berghei liver stage (PbLuc), transformed with Luciferase, at 10uM
# Format: functional, HepG2
# Settings: tested at 10 uM
row,Compound,INHIBITION [%]
1,Cn1cc(NCCOc2ccc(F)cc2)cn1,8.09
2,COc1ccc(S(=O)(=O)NCCC(=O)NCc2ccoc2)cc1OC,3.77
3,Cc1ccc(NC(=O)[C@H]2C[C@H](C(=O)O)CN(CC(C)C)C2)cn1,11.2
4,Cc1nc[nH]c1CN(C)CC1CCCN(CCc2ccc(Cl)cc2)C1 (centres undefined),33.7
5,COc1ccc(C2(C(=O)NCc3c(C)ncc4c3CCNC4)CC2)cc1,44.3
6,CC(C)c1ccc(NS(=O)(=O)C=c2[nH]c(=O)n3cccc3c2=O)cc1,-26.1
7,COc1ccc(CNc2nc(C3CC3)no2)cc1OC,25.6
8,Cn1cc(N2C(=O)CC[C@@H]3[C@H]2CCN3Cc2nccs2)cn1,22.4
9,NC(=O)c1cn[nH]c1C1CCCN1C(=O)COc1ccccc1 (centres undefined),52.7
10,O=C(c1cccc(Cl)c1)N1CC[C@H]2[C@H]1CCN2CC1CC1,64.9
11,O=C(Nc1ccc(CCN2CCOCC2)cc1)C1CCC1,26.25
12,OCCNc1nccc(-c2c[nH]nc2-c2ccco2)n1,-43.4
13,CCCc1cc(NCc2cc(C)on2)n2nccc2n1,23.8
14,N#Cc1ccc(C(=O)N2CC[C@H]3[C@@H]2CCC(=O)N3c2ccccc2)cc1,43.8
15,CC(=O)N1CC2(CCN(Cc3ccc(Cl)cc3)CC2)Cc2ccccc21,61.5
16,CCOc1cc(CNCCCn2ccnc2)cc(Cl)c1OC,49.5
17,CCC(=O)Nc1ccc2c(c1)C1(CCOCC1)CN2CCF,10.4
18,Cc1cc(CN2CCC(C(=O)O)(n3ccc(-c4ccco4)n3)CC2)on1,1.48
19,O=C(NCCCc1nc(=O)[nH][nH]1)Nc1cccc(F)c1,48
20,O=C1CCC2(CCN(Cc3ccc(F)cc3)CC2)N1Cc1ccccc1,46.6
21,CS(=O)(=O)N1Cc2ccccc2C2(CCN(C(=O)c3ccno3)CC2)C1,55.7
22,CS(=O)(=O)NC[C@]1(O)CCN(C(=O)Cc2cccs2)C[C@H]1O,-8.12
23,c1ccc2c(c1)CC(Cc1cc(N3CCCC3)cnn1)CO2 (centres undefined),13
24,COc1ccc(C2CC(=O)Oc3cc(C)[nH]c(=O)c32)cc1O (centres undefined),15.4
25,Cc1cnn(CC2CCCCN2C(=O)c2ccc(NC3CC3)nc2)c1 (centres undefined),42.45

row,Compound,INHIBITION [%]
1,O=C(c1ccc(=O)[nH]c1)N1C[C@H]2CC[C@@H](C1)N(Cc1ccccc1)C2,-70.7
2,Cc1cc(C)n(CC2CN(c3ccc(C#N)cn3)CCO2)n1 (centres undefined),23.7
3,Clc1snnc1CN1CCN(c2nccs2)CC1,57.3
4,COc1ccc(CNCC2CN(C3CC3)CCO2)cc1OC (centres undefined),-13.6
5,Cc1cnc(NC(=O)c2csc(NCC(C)C)n2)s1,83.8
6,Cc1cccc(CN2C(=O)CCC23CCN(Cc2cccn2C)CC3)n1,24.9
7,O=C(NC1CCCc2nc(N3CCOCC3)ncc21)C1CCCC1 (centres undefined),-5.71
8,CNC(=O)COC1COC2(CCN(c3cnccn3)CC2)C1 (centres undefined),36.4
9,COc1ccc(-c2nc(CCNC(=O)NCC3CCOC3)co2)cc1 (centres undefined),1.04
10,CC(OCC1CC1)C(=O)Nc1ncccc1I (centres undefined),50.4
11,OC1COCCN(Cc2cccc(N3CCOCC3)c2)C1 (centres undefined),15.9
12,COc1nn(C)c2c1CCCN(C(=O)c1cscn1)C2,51.2
13,COc1nc2ccn(CCc3cc(O)nc(C)n3)c(=O)c2cc1C#N,58.3
14,Cn1nc(C2CCCN(C(=O)Cc3ccsc3)C2)c2nccnc21 (centres undefined),48.3
15,CN(C)C(=O)Cn1c2c(ccc1=O)CC(NCc1ccoc1)CC2 (centres undefined),8.31
16,COCCNC(=O)[C@H]1C[C@@H]2CCN(c3ccccc3)C[C@H]2O1,10.5
17,Cc1cc(CN(C)C(=O)c2ccc(Cl)cc2N2CCCC2=O)no1,-9.37
18,Cc1c[nH]nc1C1CCN(C(=O)CC2CCCC2)C1 (centres undefined),-136
19,COc1ccc2c(c1)c(-c1nc(C)ncc1CN)cn2C,27.6
20,Cc1nc(CN2CCc3ccc(S(N)(=O)=O)cc32)oc1C,-24
21,O=C1CC[C@H](C(=O)Nc2cnn(-c3ccccc3Br)c2)N1,30
22,Cc1ccc(CN(CCCN(C)C)Cc2cnc(C)n2C)o1,9.93
23,c1csc(CNc2ccccc2Cn2cncn2)c1,-56.8
24,CN1CCN(CC2CC2)C(=O)C12CCN(C(=O)CC(F)(F)F)CC2,-14.2
25,Clc1ccc2nncc(N3CCCCC3)c2c1,-0.991

row,Compound,INHIBITION [%]
1,CC(C)n1[nH]c(=O)c2c1NC(=O)CC2c1ccc(S(C)(=O)=O)cc1 (centres undefined),-2.43
2,Cc1cnc(CN(Cc2ccccc2)CC(O)c2cccs2)cn1 (centres undefined),-34.7
3,Cc1nc(NC(=O)c2c(-n3cnnn3)sc3c2CCC3)sc1C,93.7
4,O=S(=O)(C1CC1)N1C[C@@H]2COC[C@]2(COc2ccccn2)C1,26.3
5,COc1cc(Cl)cc(CN2CCCC(N3CCCC3)C2)c1OC (centres undefined),77.6
6,CS(=O)(=O)N1C[C@@H](F)[C@@H](OCc2nc3ccccc3o2)C1,41.1
7,Cc1nc2sccn2c1C(=O)N1CCn2nc(C(=O)NC3CC3)cc2C1,25.5
8,Cc1ncsc1CCNC(=O)Cn1nc(C)n(Cc2ccccc2)c1=O,-171
9,COCCN1CCN(Cc2ccc(OCc3nccn3C)cc2)CC1,-3.7
10,CCn1cnnc1CNC(=O)NC(c1ccc(OC)cc1)C1CC1 (centres undefined),32.5
11,CN1CC(=O)N(c2cccc(F)c2)CC12CCN(CCO)C2 (centres undefined),21.8
12,COCCN1CCN(Cc2c(C)noc2C)Cc2cccnc21,36.9
13,CCN1CCN(C(=O)c2cc(-c3ccc(C)o3)n[nH]2)[C@H]2CS(=O)(=O)C[C@H]21,-1.04
14,N#Cc1ccc(F)c(CNc2ccc(F)cc2OCCO)c1,10.9
15,Cc1cccc(CN2CCC3(CCCN(C(=O)NC4CC4)C3)C2=O)n1 (centres undefined),0
16,COc1cccc(CNc2c(C)nn(C(C)C)c2C)c1,31.3
17,O=C(CCCn1cncn1)NC1CCc2nccn2C1 (centres undefined),62.1
18,O=C(NCC1CC1)C1=NOC2(CCN(Cc3ccc(Cl)c(F)c3)C2)C1 (centres undefined),38.5
19,COCCC1(C(=O)O)CCN(c2cc(C)c3ccccc3n2)CC1,62.8
20,CC(C)(C)c1ncc(CNc2ccccc2SCCC(N)=O)s1,83.4
21,CC(C)Nc1nc2c(cc1C(=O)NCC1CC1)CCN(S(C)(=O)=O)CC2,-39.1
22,CNc1nc2c(c(C(=O)N3CCCC3)n1)CN(C(=O)C1CCCC1)CC2,43.4
23,CSCCN1CCC(NC(=O)OC(C)(C)C)CC1,-19.7
24,CNc1cncc(C2CCCN2c2cc(C)ncn2)n1 (centres undefined),52
